Nine molecules from PubChem BioAssay (NCI) can be followed below.

About 83,000 compounds went through this panel and 20% of them were active in at least one assay; those are over-represented in the sample as a whole.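 In brief: 96-well plates, 48 h treatment, single concentration, percent growth endpoint.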 A number with no mark means an inactive call. The source made the active and inactive calls. How the source made its calls: active means growth percent below 10; inactive means the rest.

Holding throughout (experiment): NCI-60 one-dose screen, 48 h (100 = growth as untreated, 0 = no growth, -100 = all killed)
The test system of one assay is SR leukemia. The following applies: 10 µM unless noted.
A further assay deals with RPMI-8226 leukemia. The following applies: 10 µM unless noted.
A further assay has as its system OVCAR-8 ovarian. The following applies: 10 µM unless noted.
Another assay deals with OVCAR-5 ovarian. The following applies: 10 µM unless noted.
Another assay deals with OVCAR-4 ovarian. The following applies: 10 µM unless noted.
In a further assay the test system is SK-OV-3 ovarian. The following applies: 10 µM unless noted.
For another assay, the system named is IGROV1 ovarian. The following applies: 10 µM unless noted.
The subject of a further assay is OVCAR-3 ovarian. The following applies: 10 µM unless noted.
The test system of the next assay is HS 578T breast. The following applies: 10 µM.
Another assay relates to NCI/ADR-RES ovarian. The following applies: 10 µM unless noted.
For another assay, the system named is T-47D breast. The following applies: 10 µM unless noted.
Another assay deals with BT-549 breast. The following applies: 10 µM unless noted.
The next assay relates to MDA-MB-435 melanoma. The following applies: 10 µM unless noted.
The subject of another assay is SW-620 colon. The following applies: 10 µM unless noted.
Another assay deals with MCF7 breast. The following applies: 10 µM unless noted.
The subject of another assay is HCT-116 colon. The following applies: 10 µM unless noted.
A further assay deals with HCC-2998 colon. The following applies: 10 µM unless noted.
The subject of another assay is KM12 colon. The following applies: 10 µM unless noted.

Regarding `CCCCCCCCCCCCCCCc1cc(O)ccc1[N+](=O)[O-]`, the growth in the assay with SR leukemia is 74.5%; in the assay on RPMI-8226 leukemia it was 36.3%; in the assay with OVCAR-8 ovarian, 76.9%; with OVCAR-5 ovarian, 94%; in the assay on OVCAR-4 ovarian, 87.2%; in the assay with SK-OV-3 ovarian, 92%. The growth in the assay with IGROV1 ovarian is 73.9%; in the assay on OVCAR-3 ovarian it was 87.7%; with HS 578T breast, 82.1%; in the assay with NCI/ADR-RES ovarian, 77.1%; in the assay with T-47D breast, 61.2%; with BT-549 breast, 76.4%. Besides, the growth was 96.8% in the assay on MDA-MB-435 melanoma; 93.1% in the assay on SW-620 colon; 66% with MCF7 breast; 64.7% in the assay with HCT-116 colon; 104% in the assay with HCC-2998 colon; 89.3% in the assay with KM12 colon.
For `CC(C)NC(=O)OCC#CCOC(=O)NC(C)C`, the growth in the assay on SR leukemia is 102%; with RPMI-8226 leukemia, 103%; in the assay with OVCAR-8 ovarian, 115%; in the assay with OVCAR-5 ovarian, 110%; with OVCAR-4 ovarian, 121%; in the assay on SK-OV-3 ovarian it was 94.8%. Moreover, the growth in the assay on IGROV1 ovarian was 90.6%; in the assay with OVCAR-3 ovarian, 108%; with HS 578T breast, 115%; in the assay with NCI/ADR-RES ovarian, 109%; in the assay with T-47D breast it was 99.2%; in the assay with BT-549 breast it was 95.7%. The growth with MDA-MB-435 melanoma is 110%; with SW-620 colon, 109%; in the assay with MCF7 breast, 94.4%; in the assay with HCT-116 colon, 95.4%; in the assay on HCC-2998 colon, 103%; with KM12 colon, 106%.
`NS(=O)(=O)c1ccc(N2N=C(c3cccs3)CC2c2ccccc2O)cc1` (stereo unspecified): the growth in the assay on SR leukemia was 1.1% (active); with RPMI-8226 leukemia it was 7.41% (active); in the assay on OVCAR-8 ovarian it was 9.96% (active); in the assay on OVCAR-5 ovarian it was 9.55% (active); in the assay on OVCAR-4 ovarian it was 60.8%; in the assay with SK-OV-3 ovarian, 6.78% (active). In addition, the growth in the assay on IGROV1 ovarian is 12.7%; in the assay with OVCAR-3 ovarian it was -20.6% (active); in the assay with HS 578T breast, 17.3%; in the assay on NCI/ADR-RES ovarian it was 27.3%; in the assay with T-47D breast, 46.1%; in the assay with BT-549 breast, -15.4% (active). Also, the growth in the assay on MDA-MB-435 melanoma was -41.1% (active); in the assay on SW-620 colon, 19.3%; with MCF7 breast, 4.97% (active); in the assay with HCT-116 colon, 3.06% (active); in the assay with HCC-2998 colon it was -8.11% (active); in the assay with KM12 colon, -15.8% (active).
On to `Cc1ccc(NC(=O)c2[nH]c(SCCN(C)C)nc2-c2ccc(F)cc2)cc1Nc1ccc2ncn(C)c(=O)c2c1`, for which the growth with SR leukemia was -24.9% (active); with RPMI-8226 leukemia, 40.8%; with OVCAR-8 ovarian it was 70%; in the assay with OVCAR-5 ovarian, 42.6%; with OVCAR-4 ovarian, 70.8%; with SK-OV-3 ovarian, 88.4%. Also, the growth in the assay on IGROV1 ovarian was 39.8%; with OVCAR-3 ovarian, 78.9%; with HS 578T breast it was 60.6%; in the assay with NCI/ADR-RES ovarian, 93.2%; with T-47D breast, 76.8%; with BT-549 breast, 85.2%. Further, the growth was 44.6% in the assay on MDA-MB-435 melanoma; 51.8% with SW-620 colon; 70% in the assay with MCF7 breast; 21% with HCT-116 colon; 49.9% with HCC-2998 colon.
For the molecule `CCOc1ccc([C@@H]2[C@@H](Oc3ccccc3)C(=O)N2c2cc(OC)c(OC)c(OC)c2)cc1`, the growth in the assay on SR leukemia was 5.44% (active); in the assay on RPMI-8226 leukemia, 5.16% (active); with OVCAR-8 ovarian, 24.2%; in the assay with OVCAR-5 ovarian, 43%; in the assay with OVCAR-4 ovarian it was 43.9%; in the assay on SK-OV-3 ovarian, 29.6%. The growth is 21.5% in the assay with IGROV1 ovarian; -8.31% (active) in the assay with OVCAR-3 ovarian; 34.6% in the assay with HS 578T breast; 14% with NCI/ADR-RES ovarian; 91.8% in the assay with T-47D breast; -18.2% (active) in the assay on BT-549 breast. Moreover, the growth was -25% (active) in the assay with MDA-MB-435 melanoma; 20.8% in the assay with SW-620 colon; 16.9% in the assay with MCF7 breast; -3.96% (active) in the assay on HCT-116 colon; 16.2% in the assay on HCC-2998 colon; 11.5% with KM12 colon.
For the molecule `C/C(=N\NC(=S)N1CCCCC1)c1ccccn1`, the growth with SR leukemia is -7.37% (active); with RPMI-8226 leukemia, -19.4% (active); in the assay on OVCAR-8 ovarian, 16%; with OVCAR-5 ovarian it was 29.3%; in the assay with OVCAR-4 ovarian, -30.6% (active); in the assay with SK-OV-3 ovarian, 27.6%. Moreover, the growth was 11.2% with IGROV1 ovarian; -12.9% (active) in the assay with OVCAR-3 ovarian; 16.8% with HS 578T breast; 15.2% in the assay on NCI/ADR-RES ovarian; 17.9% in the assay on T-47D breast; 29.4% in the assay with BT-549 breast. Besides, the growth in the assay on MDA-MB-435 melanoma is 14.6%; with SW-620 colon, 21.9%; with MCF7 breast, 12.8%; in the assay on HCT-116 colon, 13.3%; with HCC-2998 colon, 34.8%; with KM12 colon, 13%.
In the case of `Cc1n(Cc2ccc3ccccc3n2)cc[n+]1Cc1ccc2ccccc2n1`, the growth with SR leukemia was 48.8%; with RPMI-8226 leukemia, 24.6%; with OVCAR-8 ovarian, 97.9%; in the assay on OVCAR-5 ovarian, 83.4%; in the assay on OVCAR-4 ovarian, 24.1%; with SK-OV-3 ovarian, 91.1%. The growth was 64.4% in the assay on IGROV1 ovarian; 54.8% with OVCAR-3 ovarian; 92.1% in the assay on HS 578T breast; 98.7% with NCI/ADR-RES ovarian; 27.2% in the assay on T-47D breast; 72.8% in the assay on BT-549 breast. Also, the growth was 63% in the assay with MDA-MB-435 melanoma; 90.4% in the assay with SW-620 colon; 61.5% in the assay on MCF7 breast; 83.3% in the assay with HCT-116 colon; 62.8% in the assay on HCC-2998 colon; 50.6% in the assay with KM12 colon.
With `COc1ccc(/C=C(/C(=O)N2CCN(c3ccccc3)CC2)c2cc(OC)c(OC)c(OC)c2)cc1O`, the growth in the assay on SR leukemia was 9.53% (active); in the assay on RPMI-8226 leukemia, 10.9%; in the assay with OVCAR-8 ovarian it was 14.1%; in the assay with OVCAR-5 ovarian it was 51.2%; with OVCAR-4 ovarian it was 55.7%; in the assay on SK-OV-3 ovarian, 30.4%. Also, the growth was 32.2% with IGROV1 ovarian; -33.1% (active) in the assay with OVCAR-3 ovarian; 39.1% in the assay with HS 578T breast; 3.09% (active) in the assay with NCI/ADR-RES ovarian; 68.4% in the assay with T-47D breast; 8.46% (active) in the assay on BT-549 breast. The growth in the assay on MDA-MB-435 melanoma was -52.8% (active); with SW-620 colon, 24.1%; with MCF7 breast, 19%; with HCT-116 colon, 6.78% (active); with HCC-2998 colon, 28.6%; in the assay on KM12 colon, 9.6% (active).
On to `CC[C@H](Nc1nc(N)nc(C2CC2)c1C#N)c1nc2cccc(NCc3ccc(C(=O)NO)cc3)c2c(=O)n1-c1ccccc1`, for which the growth with SR leukemia is -0.809% (active); in the assay on RPMI-8226 leukemia, 4.07% (active); with OVCAR-8 ovarian, 1.08% (active); in the assay on OVCAR-5 ovarian, 14.8%; with OVCAR-4 ovarian, 8.75% (active); in the assay with SK-OV-3 ovarian it was -9.63% (active). Moreover, the growth is 2.3% (active) in the assay with IGROV1 ovarian; 9.13% (active) in the assay with OVCAR-3 ovarian; 13.5% in the assay on HS 578T breast; 45.8% with NCI/ADR-RES ovarian; -5.53% (active) with T-47D breast; 33.3% in the assay with BT-549 breast. Further, the growth was 7.07% (active) with MDA-MB-435 melanoma; 11.6% in the assay on SW-620 colon; 4.25% (active) in the assay on MCF7 breast; -59.8% (active) with HCT-116 colon; 0.531% (active) with HCC-2998 colon; 8.71% (active) in the assay on KM12 colon.
